Reference: the supplement of paper PMC6555819

Columns and labels:
Experiment in all cases: PBM binding z-score (relative to random genomic background probes); higher = stronger binding; sequences stand for … in GC…GCGATTGACAGCGTAGAATGAAGG
[1] = system: FXR:RXRa (NR concentration 270 nM, RXRa partner concentration 90 nM)
Summary of the method: (§1)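 Ligand-free nuclear receptor dimers were bound for 1 h to custom Agilent 4×180K protein-binding microarrays. Detection used antibodies against each partner (one per run). Binding z-scores rest on regression-normalized fluorescence, with random background probes as the reference.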

[2] = system: LXRa:RXRa (NR concentration 270 nM, RXRa partner concentration 90 nM)
Summary of the method: as §1

[3] = system: LXRa homodimer (NR concentration 270 nM)
Summary of the method: as §1

[4] = system: LXRb:RXRa (NR concentration 270 nM, RXRa partner concentration 90 nM)
Summary of the method: as §1

[5] = system: LXRb homodimer (NR concentration 270 nM)
Summary of the method: as §1

[6] = system: PPARa:RXRa (NR concentration 270 nM, RXRa partner concentration 90 nM)
Summary of the method: as §1

[7] = system: PPARg:RXRa (NR concentration 180 nM, RXRa partner concentration 90 nM)
Summary of the method: as §1

[8] = system: PPARg:RXRa 270nM:90nM, anti-RXR (NR concentration 270 nM, RXRa partner concentration 90 nM)
Summary of the method: as §1

[9] = system: PPARg:RXRa 30nM:10nM, anti-RXR (NR concentration 30 nM, RXRa partner concentration 10 nM)
Summary of the method: as §1

[10] = system: PPARg:RXRa 90nM:30nM, anti-RXR (NR concentration 90 nM, RXRa partner concentration 30 nM)
Summary of the method: as §1

[11] = system: PPARg:RXRa DBDmut IVT, anti-RXR (DBD mutation: RXRa K156A/R161A, NR concentration 270 nM, RXRa partner concentration 90 nM)
Summary of the method: as §1

[12] = system: PPARg:RXRa IVT, anti-PPARg (NR concentration 270 nM, RXRa partner concentration 90 nM)
Summary of the method: as §1

[13] = system: PPARg DBDmut:RXRa IVT, anti-PPARg (DBD mutation: PPARg1 K132A/R137A, NR concentration 270 nM, RXRa partner concentration 90 nM)
Summary of the method: as §1

[14] = system: PPARg DBDmut IVT, anti-PPARg (DBD mutation: PPARg1 K132A/R137A, NR concentration 270 nM)
Summary of the method: as §1

[15] = system: PPARg homodimer (NR concentration 180 nM)
Summary of the method: as §1

[16] = system: PXR:RXRa (NR concentration 270 nM, RXRa partner concentration 90 nM)
Summary of the method: as §1

[17] = system: PXR homodimer (NR concentration 270 nM)
Summary of the method: as §1

[18] = system: RARa:RXR (NR concentration 270 nM, RXRa partner concentration 90 nM)
Summary of the method: as §1

[19] = system: RARa homodimer (NR concentration 270 nM)
Summary of the method: as §1

[20] = system: RARb:RXRa (NR concentration 270 nM, RXRa partner concentration 90 nM)
Summary of the method: as §1

Sequence	PBM binding z-score [1]	PBM binding z-score [2]	PBM binding z-score [3]	PBM binding z-score [4]	PBM binding z-score [5]	PBM binding z-score [6]	PBM binding z-score [7]	PBM binding z-score [8]	PBM binding z-score [9]	PBM binding z-score [10]	PBM binding z-score [11]	PBM binding z-score [12]	PBM binding z-score [13]	PBM binding z-score [14]	PBM binding z-score [15]	PBM binding z-score [16]	PBM binding z-score [17]	PBM binding z-score [18]	PBM binding z-score [19]	PBM binding z-score [20]
CCTACTGGGCCAAAAAGGTGATTGATGCCGATAA	-0.195	-0.147	-0.405	-0.234	-0.963	0.761	0.56	0.945	-0.119	0.309	2.58	2.98	-0.0281	-0.242	0.459	-0.0996	-0.324	-0.0994	-0.0492	0.271
ATCTCTAGGTAAACATAGTTCAGTGAATGCAAAT	0.367	4.22	0.983	1.07	0.728	0.819	1.12	1.07	0.499	0.945	2.31	2.59	0.983	1.45	1.28	1.35	0.955	0.73	1.3	1.01
CCTTACGGGTCACTTCAGGTTATAGCATCGGAGT	5.1	7.75	2.3	5.47	0.687	4.36	3.23	3.7	1.22	2.2	3.08	3.1	0.834	0.414	1.97	5.04	0.776	3.67	1	3.57
ACTATTAGTTGACTTAGGGCAGCCGATACGACGC	-0.0135	-0.0603	0.0917	-0.372	0.721	-0.383	0.697	0.151	-0.128	0.0745	0.0635	0.0175	1.35	0.429	-0.15	-0.251	-0.115	-0.045	0.705	0.758
CGTACAAGGTCATAGGAGGTCAGTGAAGACAGAT	7.48	7.5	5.3	6.46	1.33	6.18	6.47	6.66	3.17	5.29	3.97	5.5	1.11	0.76	3.74	6.82	3.5	5.66	1.72	5.44
CGAACGAGGGCACGAGTTGATAGCAAATGCCGAT	0.992	0.567	-0.547	0.453	-0.624	2.28	2.4	1.99	0.448	1.44	3.89	3.93	0.0277	-0.0688	-0.0293	0.738	0.271	1.12	-0.123	2.6
CAGCCGAGGTCAGGGCCAGTATAGGAGGAACGTT	6.57	3.98	-0.152	3.28	-0.519	5.6	5.04	4.49	1.2	3.28	1.87	3.21	0.298	-0.547	2.95	3.5	0.241	4.36	0.349	4.81
CTACCATGGTGAACAAGGTCGTTGATTACTATTC	0.251	0.452	0.165	1.23	-0.219	1.07	0.161	0.378	-0.000193	0.175	0.666	0.434	0.343	0.226	0.387	1.56	0.655	1.43	0.262	0.627
ATCTCTAGGTAATCAAGTTCAGTGAATGCCGAAC	0.473	1.01	1.61	0.658	0.711	1.01	0.317	1.19	0.611	1.19	2.71	2.29	0.964	0.455	0.892	1.95	2	0.799	0.778	1
TCTAGTTGGTCAAAGCTCACACACTCGAAATGCG	0.576	0.551	0.233	0.661	0.421	1.58	2.21	4.31	3.89	4.23	2.36	1.86	0.492	0.777	1.1	0.532	-0.0371	0.758	0.56	1.01
CATCCAAGGTCAATGCTAGGTCAGTGAAAGCATT	6.67	5.98	4.36	4.42	1.77	5.06	4.32	4.66	1.44	3.53	3.38	4.16	0.505	0.239	5.51	4.73	1.76	5.95	2.23	5.04
CAGCCTGGGTCAGGGCCAGTATAGGAGGAACGTT	0.78	0.261	-0.628	0.24	-1.02	2.03	0.871	0.727	-0.545	0.0759	-0.161	1.32	-1.28	-1.68	0.728	0.109	-0.685	0.59	-0.125	2.83
CCTACTGGCCCAAAGGTCATTGATTCCAATGCTC	4.8	5.12	4.37	4.8	1.23	5.27	7.37	7.17	5.9	7.85	0.578	3.61	-0.204	-0.16	2.07	5	0.894	4.8	1.12	4.44
CAAACTAGGTCACGAAAGGTGAAAGTCGAATGAC	5.43	5.63	0.891	4.24	0.569	6.05	9.57	7.7	6.24	7.8	8.57	8.88	1.44	1.5	3.13	4.13	0.228	4.69	1.24	4.84
